Growth data for 9 compounds are collected here from PubChem BioAssay (NCI).

What all share (experiment): NCI-60 one-dose screen, 48 h (100 = growth as untreated, 0 = no growth, -100 = all killed)
The test system of one assay is A549/ATCC NSCLC. As to conditions: 10 µM unless noted.
For the next assay, the system named is COLO 205 colon. As to conditions: 10 µM.
The next assay concerns MALME-3M melanoma. The following applies: 10 µM unless noted.
The test system of the next assay is RXF 393 renal. The following applies: 10 µM unless noted.
A further assay deals with UACC-257 melanoma. As to conditions: 10 µM unless noted.
For another assay, the system named is HT29 colon. The following applies: 10 µM unless noted.
The next assay relates to U251 CNS. As to conditions: 10 µM unless noted.
Another assay concerns SK-MEL-2 melanoma. As to conditions: 10 µM unless noted.
The subject of another assay is SN12C renal. As to conditions: 10 µM unless noted.
Another assay concerns UO-31 renal. The following applies: 10 µM unless noted.
Another assay has as its system CAKI-1 renal. As to conditions: 10 µM unless noted.
A further assay concerns A498 renal. As to conditions: 10 µM unless noted.
The next assay concerns HL-60(TB) leukemia. As to conditions: 10 µM unless noted.
In the next assay the test system is OVCAR-8 ovarian. The following applies: 10 µM unless noted.
The next assay deals with OVCAR-4 ovarian. The following applies: 10 µM unless noted.
The next assay has as its system SK-OV-3 ovarian. As to conditions: 10 µM unless noted.
Another assay deals with HS 578T breast. As to conditions: 10 µM unless noted.
In another assay the test system is T-47D breast. The following applies: 10 µM unless noted.
For a further assay, the system named is BT-549 breast. As to conditions: 10 µM.
The next assay deals with MDA-MB-435 melanoma. As to conditions: 10 µM unless noted.

Each structure is given as a SMILES string. About 83,000 compounds went through this panel and 20% of them were active in at least one assay; those are over-represented in the sample as a whole.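 Single-concentration screen, 48 h exposure, 96-well plates. Endpoint: percent growth. Below 10 = active.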 Values without a mark were called inactive. Calls of active or inactive are those of the source.

For `O=C(CF)N(O)c1ccc(/C=C/c2ccccc2)cc1`, the growth with A549/ATCC NSCLC is 36.4%; in the assay on COLO 205 colon, 68.8%; in the assay with MALME-3M melanoma it was 82.9%; with RXF 393 renal it was 50.7%; in the assay with UACC-257 melanoma, -7.11% (active); in the assay with HT29 colon, 57.6%. Also, the growth was 35.6% in the assay with U251 CNS; 94.9% with SK-MEL-2 melanoma; 26.6% in the assay on SN12C renal; 36.2% with UO-31 renal; 11.9% with CAKI-1 renal; -31.7% (active) with A498 renal. Moreover, the growth is 13.4% with HL-60(TB) leukemia; 39.9% with OVCAR-8 ovarian; 70.8% with OVCAR-4 ovarian; 65.6% in the assay on SK-OV-3 ovarian; 99% in the assay on HS 578T breast; 26% in the assay with T-47D breast. Further, the growth in the assay with BT-549 breast was 44.9%.

Consider `COc1ccc(/C=C(/C(=O)N2CCCC2)c2cc(OC)c(OC)c(OC)c2)cc1N`, for which the growth is 41.1% in the assay on A549/ATCC NSCLC; 5.31% (active) in the assay with COLO 205 colon; 11.2% in the assay with RXF 393 renal; 53.8% in the assay on UACC-257 melanoma; 9.12% (active) in the assay on HT29 colon; 31% in the assay with U251 CNS. In addition, the growth in the assay with SK-MEL-2 melanoma was 42.6%; in the assay on SN12C renal it was 40.8%; in the assay with UO-31 renal it was 51.7%; with A498 renal, -0.924% (active); with HL-60(TB) leukemia it was -11.9% (active); in the assay on OVCAR-8 ovarian, 41.8%. Also, the growth in the assay with OVCAR-4 ovarian was 46.4%; in the assay on SK-OV-3 ovarian, 28.7%; in the assay on HS 578T breast, 15.2%; in the assay on T-47D breast, 37.8%; in the assay with BT-549 breast, 57.1%; in the assay on MDA-MB-435 melanoma, -39.8% (active).

As to `CC(C)OC(=S)[S-].[Au+].c1ccc([PH+](c2ccccc2)c2ccccc2)cc1`, the growth is 84.5% in the assay with A549/ATCC NSCLC; 5.97% (active) in the assay with MALME-3M melanoma; -77.1% (active) with RXF 393 renal; 28.1% in the assay on UACC-257 melanoma; 55.7% in the assay with HT29 colon; 11.2% in the assay on U251 CNS. The growth in the assay on SK-MEL-2 melanoma was 33%; in the assay on SN12C renal it was 16.7%; with UO-31 renal it was 21.9%; with CAKI-1 renal it was 16.7%; in the assay on HL-60(TB) leukemia, 1.15% (active); in the assay with OVCAR-8 ovarian, 27.2%. Further, the results for the growth in the assay with OVCAR-4 ovarian, in the assay with HS 578T breast and in the assay with BT-549 breast were 38.9%, 15.6% and -3.75% (active), respectively.

Regarding `CC(=O)[O][Hg][CH2]C1(C)COC(C)([CH2][Hg][O]C(C)=O)CO1` (stereo not given), the growth with COLO 205 colon is -77.4% (active); in the assay on UACC-257 melanoma it was 93.6%; in the assay with HT29 colon it was -25.6% (active); in the assay with U251 CNS, -96.2% (active); in the assay on SK-MEL-2 melanoma, 63.2%; with SN12C renal, -87.1% (active). The growth was -39.3% (active) in the assay on UO-31 renal; -100% (active) in the assay on CAKI-1 renal; 75.8% with A498 renal; 74.4% in the assay on HL-60(TB) leukemia; 50.7% with OVCAR-8 ovarian; 123% in the assay with OVCAR-4 ovarian. For the same compound, the growth with SK-OV-3 ovarian is 103%; in the assay on HS 578T breast, 84.3%; with T-47D breast, 4.43% (active); in the assay on BT-549 breast, -100% (active); in the assay with MDA-MB-435 melanoma, -2.3% (active).

As to `N#Cc1ncc(/N=C/c2ccc(N(CCCl)CCCl)cc2)s1`, the growth in the assay on A549/ATCC NSCLC was 86%; with COLO 205 colon, 99.4%; in the assay with RXF 393 renal, 84.7%; in the assay with UACC-257 melanoma it was 82.4%; in the assay with HT29 colon, 91.6%; in the assay with U251 CNS, 80.5%. Moreover, the growth is 57% with SK-MEL-2 melanoma; 34.8% in the assay on UO-31 renal; 7.36% (active) with CAKI-1 renal; 88.2% in the assay with A498 renal; 39.3% in the assay on HL-60(TB) leukemia; 78.3% with OVCAR-8 ovarian. Moreover, the growth was 81.9% in the assay with OVCAR-4 ovarian; 78.5% in the assay on SK-OV-3 ovarian; 90.4% with HS 578T breast; 64.2% in the assay on T-47D breast; 66% with BT-549 breast; 87.8% in the assay with MDA-MB-435 melanoma.

On to `N#C[Se]CCCNS(=O)(=O)C1CC2C=CC1C2` (stereo not given), for which the growth was -34.1% (active) with A549/ATCC NSCLC; -39% (active) in the assay with COLO 205 colon; -55.5% (active) in the assay on MALME-3M melanoma; -90% (active) in the assay on RXF 393 renal; -55.3% (active) in the assay with UACC-257 melanoma; 1.16% (active) in the assay on HT29 colon. The growth with U251 CNS was -76.6% (active); in the assay with SK-MEL-2 melanoma it was -24.4% (active); with SN12C renal, -25.6% (active); with UO-31 renal, -98.7% (active); in the assay with CAKI-1 renal, -99.1% (active); with HL-60(TB) leukemia it was -41.1% (active). For the same compound, the growth is -27.1% (active) in the assay on OVCAR-8 ovarian; 10% in the assay with OVCAR-4 ovarian; -36.4% (active) with SK-OV-3 ovarian; -25.9% (active) in the assay with HS 578T breast; 30.6% with T-47D breast; -71.3% (active) in the assay on BT-549 breast. The growth in the assay on MDA-MB-435 melanoma is -41.2% (active).

Turning to `C/C1=C/C(=O)O[C@@H]2C[C@@H](CC[C@H](C)/C=C\C=C\CC1)O[C@@](OCCc1ccccc1)([C@@H]1CSC(=O)N1)C2`, the growth is 15.4% in the assay with A549/ATCC NSCLC; 5.64% (active) in the assay with COLO 205 colon; -10.3% (active) in the assay on MALME-3M melanoma; -77.1% (active) in the assay with RXF 393 renal; -3.39% (active) in the assay on UACC-257 melanoma; 8.63% (active) in the assay with HT29 colon. Besides, the growth in the assay with U251 CNS is 16.4%; in the assay on SK-MEL-2 melanoma, 67.7%; with SN12C renal, 39.1%; in the assay with UO-31 renal, -62.5% (active); in the assay on CAKI-1 renal it was -74.3% (active); in the assay on A498 renal it was -29.1% (active). The growth is 90.6% in the assay on HL-60(TB) leukemia; 46.2% in the assay on OVCAR-8 ovarian; -4.5% (active) with OVCAR-4 ovarian; -32.3% (active) in the assay on SK-OV-3 ovarian; -2.84% (active) in the assay with HS 578T breast; 61% in the assay on T-47D breast. Also, the growth in the assay on BT-549 breast was -43% (active).

With `OC1CCCCC1N1CCC(c2ccccc2)CC1` (stereo not given), the growth is 106% in the assay on A549/ATCC NSCLC; 107% with COLO 205 colon; 103% in the assay with MALME-3M melanoma; 124% with RXF 393 renal; 109% in the assay on UACC-257 melanoma; 97.3% with HT29 colon. Besides, the growth in the assay with U251 CNS was 105%; in the assay on SN12C renal, 109%; with UO-31 renal it was 82.5%; with CAKI-1 renal, 96.5%; with A498 renal, 89.4%; with HL-60(TB) leukemia, 86.2%. Moreover, the growth with OVCAR-8 ovarian is 103%; in the assay on OVCAR-4 ovarian, 109%; in the assay with SK-OV-3 ovarian, 104%; in the assay on HS 578T breast, 108%; with T-47D breast, 96.8%; in the assay on BT-549 breast, 97.6%. Moreover, the growth in the assay on MDA-MB-435 melanoma was 100%.

Take `N#CC(C#N)=Cc1ccc2ccccc2c1`: the growth with A549/ATCC NSCLC was 107%; in the assay with COLO 205 colon, 110%; in the assay with RXF 393 renal, 96.5%; in the assay on UACC-257 melanoma, 108%; in the assay on HT29 colon it was 113%; in the assay with U251 CNS, 104%. The growth with SK-MEL-2 melanoma is 102%; in the assay with SN12C renal it was 111%; with CAKI-1 renal it was 101%; in the assay on HL-60(TB) leukemia, 96.4%; in the assay on OVCAR-8 ovarian it was 105%; with OVCAR-4 ovarian, 110%. Further, the growth in the assay with SK-OV-3 ovarian was 104%; in the assay with T-47D breast it was 110%; with BT-549 breast it was 100%; with MDA-MB-435 melanoma it was 114%.
